The campaign covered roughly 400,000 compounds. About 1,900 (0.47%) were called active. About 14% were inconclusive and are not listed. Only a selection was taken, and actives are over-represented in it overall. Values without a mark were called inactive. The call rests on the fitted dose curve; in most records, active means well fitted cell-killing curve with a large enough effect; inconclusive means small, poorly fitted or top-dose-only effect, or effect the other way; inactive means no such curve, though single readings can be large or run the other way.
Test: Viability Counterscreen for Primary qHTS for Inhibitors of ATXN expression; further: nearly all actives have a fitted effect of over 40% in size
Conditions: S2 cells (HEK-293 line with an ATXN2-luciferase reporter) viability, CellTiter-Fluor protease fluorescence, 24 h; series mostly up to 56.7 µM; activity change, negative = cytotoxicity: at the top concentration
From the text: Spinocerebellar ataxia type 2 (SCA2) is a multisystem neurodegenerative disease caused by a dominantly-acting mutation leading to expansion of a polyQ domain in the ataxin-2 protein (ATXN2). SCA2 patients develop progressive ataxia and later lose function in other neuronal systems. Prominent parkinsonian signs develop in some patients. Similar to many neurodegenerative disorders, no symptomatic or disease-modifying treatments are known.
The primary objective of the proposed research is to identify compounds inhibiting ATXN2 expression and to test them for efficacy in SCA2 mouse models. To this end, we have developed a cell-based assay paired with an in vivo mouse model using identical luciferase expression constructs. This approach takes advantage of an ATXN2-luciferase transgene, with the luciferase gene flanked by the upstream and downstream portions of the ATXN2 gene. This primary assay was tested against the NIH Molecular Libraries Small Molecule Repository (MLSMR).
NIH Chemical Genomics Center [NCGC]
NIH Molecular Libraries Probe Centers Network [MLPCN]
Assay Submitter (PI): Daniel Scoles, University of Utah
PROTOCOL TABLE (as described by Inglese J, Shamu CE and Guy RK. 2007)
SEQUENCE No. (e.g., 1, 2, 3, etc.); […] (e.g., Cells, Incubation, Reagent, etc.); VALUE; DESCRIPTION.
1; Cells; 4 uL; white, solid bottom, 1536-well Greiner assay plate.
2; Incubation; 2 hr; 37 degree C in 5% humidified CO2.
3; Compounds; 23 nL; Kalypsis pintool (Wako USA) equipped with a 1536-well pin head.
4; Incubation; 24 hr; 37 degree C in 5% humidified CO2.
5; Reagent; 1 uL; Gly-Phe-7-Amino-4-trifluoromethylcoumarin.
6; Incubation; 30 min; 37 degree C in 5% humidified CO2.
7; Detection; Fluorescence; ViewLux plate reader (PerkinElmer).
8; Reagent; 3 uL; SteadyGlo luciferase solution (Promega).
9; Incubation; 5 min; room temperature.
10; Detection; Luminescence; ViewLux plate reader (PerkinElmer).
NOTES (numbers refer to Sequence numbers above)
1. S2 cells expressing ATXN2-luciferase reporter were suspended in phenol-red free DMEM and dispensed in assay plates using a Multidrop Combi dispenser (Thermo Fisher Scientific).
2. Assay plates were incubated. Evaporation was prevented by covering assay plates with metal lids containing holes to allow gas diffusion.
3. […] Vehicle-only plates, with DMSO being pin-transferred to columns 5-48, were inserted uniformly at the beginning and the end of each library to monitor and record any shifts in assay performance.
5. 125 uM Gly-Phe-7-Amino-4-trifluoromethylcoumarin (MP Biomedicals) working concentration was used at a final concentration of 25 uM.
7. To assess cell viability; the assay plates were read using the ViewLux high-throughput CCD imager (PerkinElmer), wherein single end-point fluorescence measurement was acquired (excitation 405/10; emission 540/25 nm).
8. Detection reagent SteadyGlo Luciferase (Promega) was added to the assay plate.
10. Luminescence is then measured on the ViewLux imager equipped with a clear emission filter using a 2 sec exposure. All screening operations were performed on a fully integrated robotic system (Kalypsys) containing one RX-130 and two RX-90 anthropomorphic robotic arms (Staubli).
Inglese J, Shamu CE and Guy RK, Reporting data from high throughput screening of small molecule libraries, Nature Chemical Biology, 2007, 3(8): 438-441. doi.org/10.1038/nchembio0807-438.
Potency means the concentration at half of the fitted maximal effect.

Row | Compound | Potency | activity change, negative = cytotoxicity
1 | CN1[C@@H]2CC[C@H]1CC(OC(=O)c1cc(Cl)cc(Cl)c1)C2 (stereo not given in full) | – | -11.7%
2 | NCC(O)c1ccc(O)cc1 (stereo not given) | inactive | –
3 | Cc1nnc(NC(=O)c2cccn(Cc3cccc(F)c3)c2=O)s1 | – | -19.4%
4 | CC[N+]1(CCOC(=O)C(O)(c2ccccc2)c2ccccc2)CCCCC1 | – | 16.1%
5 | Cc1ccc(Cn2nnnc2CN2CCC(n3nnc4ccccc43)CC2)cc1 | – | -3.67%
6 | CCC(=NCCc1ccccc1)c1c(O)n(C2CCCCC2)c(=O)[nH]c1=O | – | -28.9%
7 | CCCCC1C(=O)NC(=O)N(C2CCCCC2)C1=O (stereo not given) | – | -8.69%
8 | COC(=O)C1=C(c2ccc(Cl)c(C(F)(F)F)c2)C[C@@H]2CC[C@H]1N2C(=O)NC1CC1 | – | -40.4%
9 | CCOC(=O)c1c(-c2ccccc2)oc2ccc(OC(=O)N(C)C)cc12 | – | 4.74%
10 | CCN1C[C@]2(C)CC[C@H](O)[C@@]34[C@@H]5CC6[C@@H](OC)C[C@@](O)([C@@H]5[C@@H]6O)[C@H](C[C@@H]23)[C@H]14 | – | -4.51% [at 25.4 µM]
11 | O=c1[nH]c2ccccc2n1C1CCN(C(c2ccccc2)c2nnnn2Cc2ccccc2)CC1 (stereo not given) | 7.08 µM (active) | –
12 | Cc1cc(-c2ccc(N)c(C)c2)ccc1N | – | -2.03%
13 | CCOC(=O)c1c(C)c(C(=O)N2CCC3(CC2)OCCO3)c(C)n1CC | – | -18.8%
14 | Clc1ccc([C@@H]2C[C@H]3CC[C@@H]2N3)cn1 | – | -15.3% [at 114 µM]
15 | CC(=CCOc1ccc2ccc(=O)oc2c1)C1=CC(=O)C(C)(C)O1 | – | -34.9%
16 | C[C@]12CC[C@@H]3C(=CCc4cc(O)ccc43)[C@@H]1CCC2=O | – | -14% [at 25.4 µM]
17 | CO[C@]12CC[C@@]3(C[C@@H]1[C@](C)(O)C(C)(C)C)[C@@H]1Cc4ccc(O)c5c4[C@@]3(CCN1CC1CC1)[C@H]2O5 | 35.5 µM (active) | –
18 | Cc1cc(OCc2cc(C(=O)O)oc2C)c2c3c(c(=O)oc2c1)CCCC3 | – | 7.94%
19 | C[C@H]1CC[C@@]2(NC1)O[C@@H]1C[C@H]3[C@@H]4CC=C5C[C@@H](O)CC[C@]5(C)[C@@H]4CC[C@]3(C)[C@@H]1[C@@H]2C | – | -10.1% [at 25.4 µM]
20 | O=C(Cn1c(=O)n(CC2CS2)c2ccccc21)N1CCCCC1 (stereo not given) | – | -4.21%
21 | CCCOC(=O)c1cncn1C(C)c1ccccc1 (stereo not given) | – | 0.735%
22 | CC1N=C(N)OC1c1ccccc1 (stereo not given) | – | -1.45% [at 114 µM]
23 | O=c1[nH]c2ccccc2n1C1CCN(C(c2ccnc3ccccc23)c2nnnn2Cc2ccccc2)CC1 (stereo not given) | 12.6 µM (active) | –

Row | Compound | Potency | activity change, negative = cytotoxicity
24 | CN(Cc1cccc2ncccc12)C(=O)c1cnn(-c2nccc(-c3ccccc3F)n2)c1C1CC1 | 22.4 µM (active) | –
25 | COc1ccccc1C(=O)N[C@@H]1c2ccccc2C2(CCN(Cc3nc(C(C)C)cs3)CC2)[C@H]1O | 35.5 µM (active) | –
26 | CC(C)=C[C@@H]1[C@@H](C(=O)OCc2coc(Cc3ccccc3)c2)C1(C)C | – | 9.08%
27 | CN(C)c1ccc(/C=C2\CC3C4CC=C5CC(O)CCC5(C)C4CCC3(C)C2=O)cc1 (stereo not given) | – | -18.1%
28 | CCOC(=O)[C@]12Cc3cc(OC)ccc3[C@H]1N(C(C)C)C(=O)c1ccccc12 | 11.2 µM (active) | –
29 | CC(Cc1ccccc1)NC=O (stereo not given) | – | -23.5%
30 | O=P1(N(CCCl)CCCl)NC(OO)CCO1 (stereo not given) | – | 3.6%
31 | Cc1ccc(N2C(=O)NC(=O)C(CCc3ccncc3)(Cc3cccc(Cl)c3Cl)C2=O)cc1 (stereo not given) | – | -29.8%
32 | CCOP(=O)(OCC)C(O)c1ccc(OC)cc1OC (stereo not given) | – | -10.4%
33 | CC[C@H]1CN2CCc3cc(OC)c(OC)cc3[C@@H]2C[C@@H]1C[C@H]1NCCc2cc(OC)c(OC)cc21 | 39.8 µM (active) | –
34 | CCN1C[C@@]2(COC)CC[C@H](OC)[C@]34[C@@H]1[C@]1(OCO[C@@]15C[C@@H](OC)C1C[C@H]3[C@H]5[C@@H]1OC)[C@H](O)[C@@H]24 | – | -11% [at 25.4 µM]
35 | CC(=O)NC(=O)NC(C)Cc1ccccc1 (stereo not given) | – | -18.5%
36 | CCOC(=O)[C@]12Cc3ccccc3[C@H]1N(C1CCCCC1)C(=O)c1cc(OC)ccc12 | 10 µM (active) | –
37 | CC(Cc1ccccc1)NCCC(c1ccccc1)c1ccccc1 (stereo not given) | 20 µM (active) | –
38 | COC(=O)C1=C(c2ccc(F)cc2OCc2ccccc2)C[C@@H]2CC[C@H]1N2C(=O)NCc1ccc2[nH]ccc2c1 | – | -34.1%
39 | COc1cccc(-c2ccc(O)c(CNC3CN4CCC3CC4)c2)n1 (stereo not given) | – | 5.68%
40 | Cc1ccc(Cl)cc1N1CCN(C(=O)C2CCC(CNS(=O)(=O)c3cccs3)CC2)CC1 (stereo not given) | – | -31.8%
41 | O=C(CSc1ccccc1)Nc1ccc(C(=O)Nc2cccc(O)c2)cc1 | – | -57.2%
42 | Cc1ccsc1C(=O)C1CCCN(Cc2ccc(O)cc2)C1 (stereo not given) | – | -7.9%
43 | CC1=C(C(=O)O)N2C(=O)[C@@H](N)[C@H]2SC1 | – | 3.3% [at 25.4 µM]
44 | C[C@]12CC[C@H](O)C[C@@H]1CC[C@H]1[C@H]2CC[C@]2(C)C(=O)CC[C@@H]12 | inactive | –
45 | Oc1ccc2c3c1OC1[C@H](O)CC[C@@]4(O)[C@@H](C2)N(CC2CC2)CC[C@]314 (stereo not given in full) | inactive | –

Source: PubChem BioAssay AID651635 (National Center for Advancing Translational Sciences (NCATS), 2013)
